Measurements: PubChem BioAssay (NCATS)
Records with an inconclusive call do not appear. The source made the active and inactive calls. Unless noted, the call rests on the fitted dose curve.

Columns and labels:
[1] = biological target: Estrogen receptor (Homo sapiens) (UniProt P03372); test: qHTS assay for small molecule agonists of estrogen receptor alpha signaling (AID 588514); further: nearly all actives have a fitted effect of over 70% in size; further: potency means the concentration at half of the fitted maximal effect;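 on activation: 0% = vehicle only and 100% = reference agonist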
Sequence of Estrogen receptor (Homo sapiens) (P03372 whole entry, looked up): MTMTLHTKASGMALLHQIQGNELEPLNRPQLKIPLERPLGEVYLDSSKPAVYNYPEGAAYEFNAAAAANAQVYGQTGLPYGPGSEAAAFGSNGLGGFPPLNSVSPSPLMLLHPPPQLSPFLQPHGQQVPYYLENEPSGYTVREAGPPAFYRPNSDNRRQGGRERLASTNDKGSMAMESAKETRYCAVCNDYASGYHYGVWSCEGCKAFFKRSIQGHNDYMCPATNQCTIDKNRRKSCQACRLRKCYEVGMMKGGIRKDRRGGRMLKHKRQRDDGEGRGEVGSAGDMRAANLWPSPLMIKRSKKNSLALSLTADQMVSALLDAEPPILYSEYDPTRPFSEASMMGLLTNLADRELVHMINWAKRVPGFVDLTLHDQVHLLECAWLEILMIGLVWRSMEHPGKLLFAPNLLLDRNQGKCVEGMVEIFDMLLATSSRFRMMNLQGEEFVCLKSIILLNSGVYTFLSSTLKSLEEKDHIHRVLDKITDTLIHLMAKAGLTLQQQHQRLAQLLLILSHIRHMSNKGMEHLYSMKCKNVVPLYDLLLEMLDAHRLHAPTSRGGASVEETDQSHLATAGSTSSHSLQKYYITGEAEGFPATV
In short: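 Reporter-gene assay. […] controls beta-lactamase in HEK 293 GripTite cells; after 18 hrs with compound, CCF4 substrate is added for 2 hrs and fluorescence is read.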

[2] = biological target: Glucocorticoid receptor (Homo sapiens) (UniProt P04150); test: qHTS assay for small molecule agonists of glucocorticoid receptor signaling (AID 588532; active means well fitted curve in the direction sought with a large enough effect in the signal ratio, with a control signal flat; the % refers to the signal ratio;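 further: 100% = dexamethasone at 0.1 µM and 0% = DMSO only wells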); conditions: HeLa MMTV-bla, beta-lactamase ratio, agonist, 18 h; stronger effect = higher value; percent of dexamethasone control, DMSO zero
Sequence of Glucocorticoid receptor (Homo sapiens) (P04150 whole entry, looked up): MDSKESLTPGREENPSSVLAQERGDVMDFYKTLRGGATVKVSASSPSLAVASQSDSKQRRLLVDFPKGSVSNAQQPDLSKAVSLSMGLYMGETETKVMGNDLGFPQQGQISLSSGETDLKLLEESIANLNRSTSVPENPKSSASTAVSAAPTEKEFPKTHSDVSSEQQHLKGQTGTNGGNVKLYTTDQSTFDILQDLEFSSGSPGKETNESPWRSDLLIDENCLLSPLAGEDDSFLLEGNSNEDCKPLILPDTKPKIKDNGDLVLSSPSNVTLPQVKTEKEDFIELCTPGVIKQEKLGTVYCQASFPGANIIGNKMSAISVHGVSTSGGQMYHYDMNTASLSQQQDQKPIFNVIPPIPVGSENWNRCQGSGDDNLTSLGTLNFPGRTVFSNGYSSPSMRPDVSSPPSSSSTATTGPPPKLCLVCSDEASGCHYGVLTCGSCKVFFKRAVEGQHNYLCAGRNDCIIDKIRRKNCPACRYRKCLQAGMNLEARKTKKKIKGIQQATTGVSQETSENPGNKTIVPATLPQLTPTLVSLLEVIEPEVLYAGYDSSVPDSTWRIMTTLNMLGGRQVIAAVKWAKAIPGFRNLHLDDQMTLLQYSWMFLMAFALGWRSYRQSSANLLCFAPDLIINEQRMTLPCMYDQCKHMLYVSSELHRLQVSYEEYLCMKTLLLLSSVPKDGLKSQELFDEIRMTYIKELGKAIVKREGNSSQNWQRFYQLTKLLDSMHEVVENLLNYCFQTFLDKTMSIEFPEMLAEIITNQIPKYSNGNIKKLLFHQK
In short: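 Using MMTV-bla HeLa cells in medium with 1% stripped FBS and 25 mM HEPES, compounds were titrated and incubated overnight-length (18 h). Beta-lactamase cleavage of CCF4 was quantified by dual-emission fluorescence.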

[3] = biological target: Glucocorticoid receptor (Homo sapiens) (UniProt P04150); test: qHTS assay for small molecule antagonists of glucocorticoid receptor signaling (AID 588533; active means well fitted inhibition curve with a large enough effect in the signal ratio, with a control signal flat, not every such curve was filed as active; the % refers to the signal ratio;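 further: cells stimulated with 2 nM dexamethasone as agonist; on the % scale 0 is the no-effect control and ±100 the full control effect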)
In short: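 Antagonist-mode qHTS: compound titrations added to GRE-bla HeLa cells, then dexamethasone 2 nM final; 18 h, 37 C. CCF4 FRET fluorescence normalized to dexamethasone and DMSO; IC50 from Hill fit.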

[4] = biological target: Peroxisome proliferator-activated receptor gamma (Homo sapiens) (UniProt P37231); test: qHTS assay for small molecule agonists of peroxisome proliferator-activated receptor gamma signaling (AID 588536; active means well fitted curve in the direction sought with a large enough effect in the signal ratio, with a control signal flat, not every such curve was filed as active; the % refers to the signal ratio;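 further: 0% = DMSO basal wells and 100% = rosiglitazone at 2 µM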)
Sequence of Peroxisome proliferator-activated receptor gamma (Homo sapiens) (P37231 whole entry, looked up): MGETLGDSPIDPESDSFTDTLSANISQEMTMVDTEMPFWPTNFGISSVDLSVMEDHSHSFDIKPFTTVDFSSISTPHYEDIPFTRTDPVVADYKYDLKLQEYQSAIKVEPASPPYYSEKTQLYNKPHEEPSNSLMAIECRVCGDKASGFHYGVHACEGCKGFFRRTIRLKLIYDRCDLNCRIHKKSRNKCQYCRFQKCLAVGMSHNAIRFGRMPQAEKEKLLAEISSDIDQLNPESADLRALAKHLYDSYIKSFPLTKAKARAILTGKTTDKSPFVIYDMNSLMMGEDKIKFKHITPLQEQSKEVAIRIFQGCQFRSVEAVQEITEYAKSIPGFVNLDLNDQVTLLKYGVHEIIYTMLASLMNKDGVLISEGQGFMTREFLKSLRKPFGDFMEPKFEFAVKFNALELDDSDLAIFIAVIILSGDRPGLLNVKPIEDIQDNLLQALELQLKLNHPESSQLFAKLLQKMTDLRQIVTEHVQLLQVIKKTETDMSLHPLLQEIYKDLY
In short: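 HEK293 UAS-bla reporter line, 1% charcoal/dextran FBS; titration, 16 h, 37 C; CCF4 loading 2 h RT; fluorescence 460/530 nm. Normalized to rosiglitazone 2 uM = 100%, DMSO = 0%.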

[5] = biological target: Vitamin D3 receptor (Homo sapiens) (UniProt P11473); test: qHTS assay for small molecule antagonists of vitamin D receptor signaling (AID 588541);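 further: receptor activated by calcitriol during compound treatment; series mostly up to about 77 µM; on the % scale 0 is the no-effect control and ±100 the full control effect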
Sequence of Vitamin D3 receptor (Homo sapiens) (P11473 whole entry, looked up): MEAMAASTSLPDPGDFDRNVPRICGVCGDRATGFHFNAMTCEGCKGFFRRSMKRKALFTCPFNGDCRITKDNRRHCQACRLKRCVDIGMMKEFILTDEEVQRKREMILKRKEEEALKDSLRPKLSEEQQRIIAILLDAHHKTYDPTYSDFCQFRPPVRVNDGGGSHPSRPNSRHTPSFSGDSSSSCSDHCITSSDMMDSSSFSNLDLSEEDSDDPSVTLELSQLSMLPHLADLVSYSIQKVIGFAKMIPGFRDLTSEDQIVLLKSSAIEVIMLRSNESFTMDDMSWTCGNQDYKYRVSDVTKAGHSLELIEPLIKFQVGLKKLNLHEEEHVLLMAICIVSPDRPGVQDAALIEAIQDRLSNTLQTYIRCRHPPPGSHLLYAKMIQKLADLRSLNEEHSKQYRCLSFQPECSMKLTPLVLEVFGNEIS
In short: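 Antagonist-mode beta-lactamase reporter assay: HEK293T VDR-UAS-bla cells were exposed to titrated compound alongside 1-alpha,25-dihydroxyvitamin D3 at 3 nM final for 16 h. Values were normalized to the 50 nM agonist control and DMSO basal, with IC50 and efficacy from Hill equation fits.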

[6] = biological target: Vitamin D3 receptor (Homo sapiens) (UniProt P11473); test: qHTS assay for small molecule agonists of vitamin D receptor signaling (AID 588543);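 further: 0% = DMSO basal and 100% = reference agonist control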
In short: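 Measured: β-lactamase reporter activity (CCF4, 405 nm excitation, 460/530 nm emission) in HEK293T VDR-UAS-bla cells after 16 h compound exposure at 37 °C. Normalization against 50 nM 1α,25-dihydroxyvitamin D3 and DMSO; Hill-fit EC50.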

[7] = qHTS assay for small molecule agonists of retinoid X receptor alpha signaling (AID 588544); conditions: HEK293T RXRa-UAS-bla, beta-lactamase reporter, 18 h; 530 nm emission;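 on activation: 0% = DMSO basal wells and 100% = reference agonist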
[8] = biological target: Retinoic acid receptor RXR-alpha (Homo sapiens) (UniProt P19793); test: as above
Sequence of Retinoic acid receptor RXR-alpha (Homo sapiens) (P19793 whole entry, looked up): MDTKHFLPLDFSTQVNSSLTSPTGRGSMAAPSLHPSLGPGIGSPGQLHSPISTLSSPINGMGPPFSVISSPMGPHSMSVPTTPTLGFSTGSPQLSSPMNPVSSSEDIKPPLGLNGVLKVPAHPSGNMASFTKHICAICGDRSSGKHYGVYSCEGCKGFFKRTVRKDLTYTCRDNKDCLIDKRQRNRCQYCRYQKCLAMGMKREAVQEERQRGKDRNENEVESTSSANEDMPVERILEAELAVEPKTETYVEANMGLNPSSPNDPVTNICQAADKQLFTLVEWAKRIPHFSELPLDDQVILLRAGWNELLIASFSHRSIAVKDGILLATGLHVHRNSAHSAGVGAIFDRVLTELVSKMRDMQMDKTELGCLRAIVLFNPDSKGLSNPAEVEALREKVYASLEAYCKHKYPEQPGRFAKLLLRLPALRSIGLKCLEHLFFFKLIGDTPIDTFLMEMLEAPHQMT

[9] = qHTS assay for small molecule antagonists of retinoid X receptor alpha signaling (AID 588546; active means well fitted inhibition curve with a large enough effect in the signal ratio, with a control signal flat, not every such curve was filed as active; the % refers to the signal ratio; further: potency means the concentration at half of the fitted maximal effect;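 on max response: cells stimulated with 9-cis-retinoic acid as agonist; on the % scale 0 is the no-effect control and ±100 the full control effect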); conditions: HEK293T RXRa-UAS-bla, beta-lactamase ratio, antagonist mode; measured here: W530 green channel, cytotoxicity proxy
In short: (§1)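 Beta-lactamase reporter inhibition, read as CCF4 fluorescence ratio (ex 405, em 460/530 nm) after 2 h at RT. HEK293T UAS-bla cells, 2500/well, were stimulated with 9-cis-RA at 500 or 100 nM final alongside test compound for 18 h at 37 C.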

[10] = biological target: Retinoic acid receptor RXR-alpha (Homo sapiens) (UniProt P19793); test: as above; conditions: HEK293T RXRa-UAS-bla, beta-lactamase ratio, antagonist mode
In short: as §1

[11] = qHTS assay for small molecule activators of the nuclear factor-kappa B (NF-kB) signaling pathway (AID 651749; active means well fitted activation curve with a large enough effect in the signal ratio; the % refers to the signal ratio; further: potency means the concentration at half of the fitted maximal effect; on activation: series mostly up to about 77 µM; % of control where 0% means no effect); conditions: NF-kB-bla ME-180 cells, beta-lactamase FRET ratio, 16 h; activation: stronger effect = higher value
In short: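 Stably transfected ME-180 line; NF-kB response element upstream of beta-lactamase. Treatment: compound or DMSO, 16 hr. Detection: fluorescent FRET substrate.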

[12] = qHTS assay for environmental chemicals that activate the Aryl hydrocarbon Receptor (AhR) signaling pathway (AID 651777; active means well fitted curve in the direction sought with a large enough effect; an effect the other way counts as inactive or inconclusive; further: % of control where 0% means no effect; nearly all actives have a fitted effect of over 15% in size); conditions: 1A2-DRE human hepatoma cells, luciferase, 24 h; activation: stronger effect = higher value
In short: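 Reporter gene assay: hepatoma cells with DRE/CYP1A2-luciferase, 24 hr compound incubation at 37 C, 5% CO2, luminescence after One-Glo (30 min, RT).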

[13] = biological target: Peroxisome proliferator-activated receptor alpha (Homo sapiens) (UniProt Q07869); test: qHTS assay for small molecule agonists of the peroxisome proliferator-activated receptor alpha (PPARalpha) signaling pathway (AID 651778; active means well fitted curve in the direction sought with a large enough effect; an effect the other way counts as inactive or inconclusive; further: % of control where 0% means no effect); conditions: PathHunter PPARalpha complementation, chemiluminescence, 6 h; max response: stronger effect = higher value
Sequence of Peroxisome proliferator-activated receptor alpha (Homo sapiens) (Q07869 whole entry, looked up): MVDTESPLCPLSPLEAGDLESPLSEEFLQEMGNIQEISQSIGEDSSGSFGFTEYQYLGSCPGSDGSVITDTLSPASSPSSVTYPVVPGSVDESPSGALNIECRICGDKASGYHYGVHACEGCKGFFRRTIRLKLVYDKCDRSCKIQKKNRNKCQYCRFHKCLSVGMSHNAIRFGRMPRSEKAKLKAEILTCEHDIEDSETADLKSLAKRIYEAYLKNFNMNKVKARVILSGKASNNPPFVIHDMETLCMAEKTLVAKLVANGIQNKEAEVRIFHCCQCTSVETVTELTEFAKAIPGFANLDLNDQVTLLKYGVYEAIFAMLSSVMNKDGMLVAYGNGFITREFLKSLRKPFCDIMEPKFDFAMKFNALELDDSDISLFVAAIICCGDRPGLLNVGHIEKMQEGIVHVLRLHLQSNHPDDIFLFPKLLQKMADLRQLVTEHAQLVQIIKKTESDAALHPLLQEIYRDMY
In short: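 Chemiluminescence from complemented enzyme reported PPARalpha activation in cells after 6 hr of compound treatment at 37 C. The detection reagent was incubated for 60 min at room temperature, and compounds were scored as agonists.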

[14] = qHTS assay for small molecule agonists of the antioxidant response element (ARE) signaling pathway measured by Nrf2-dependant transcriptional activity (AID 720636; active means well fitted curve in the direction sought with a large enough effect in the repeat runs; an effect the other way counts as inactive or inconclusive;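 further: HepG2 cells with an ARE-driven luciferase reporter; % of control where 0% means no effect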)
In short: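 Nrf2-dependent transcription is measured in ARE-luc HepG2 cells: compound is applied for 16 hr at 37 C after a 6 hr attachment period, and luciferase activity is quantified by luminescence using ONE-Glo.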

[15] = qHTS assay for small molecule agonists of the antioxidant response element (ARE) signaling pathway measured by Nrf2-dependant transcriptional activity - cell viability counter screen (AID 720653; active means well fitted curve in the direction sought with a large enough effect in the repeat runs; an effect the other way counts as inactive or inconclusive; further: on the % scale 0 is the no-effect control and ±100 the full control effect); conditions: ARE-bla HepG2 viability, CellTiter-Glo ATP luminescence, 16 h; max response: stronger effect = lower value
In short: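 Cytotoxicity counter screen: intracellular ATP quantified by CellTiter-Glo luminescence in the same ARE-bla HepG2 plates, after 16 h compound exposure and a 2 h beta-lactamase substrate step.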

[16] = qHTS assay for cell viability of HEK293 cells (AID 743288; active means well fitted curve in the direction sought with a large enough effect; an effect the other way counts as inactive or inconclusive; further: on the % scale 0 is the no-effect control and ±100 the full control effect; nearly all actives have a fitted effect of over 50% in size); conditions: ATP luminescence (CellTiter-Glo), 18 h; max response: stronger effect = lower value
In short: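 Luminescent ATP quantitation served as the viability read-out. Cells (parental HEK293, 2,000/well) received compounds after at least 5 h at 37 C and were exposed for 18 h before a 30 min room-temperature reagent step.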

[17] = qHTS assay for cell viability of the p53RE-bla HCT-116 cell line (AID 743292; active means well fitted curve in the direction sought with a large enough effect; an effect the other way counts as inactive or inconclusive; further: on the % scale 0 is the no-effect control and ±100 the full control effect; nearly all actives have a fitted effect of over 55% in size)
In short: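 ATP-based luminescence, 16 h compound exposure at 37 C, p53RE-bla HCT-116 cells at 4,000/well.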

[18] = biological target: Nuclear receptor subfamily 1 group I member 2 (Rattus norvegicus) (UniProt Q9R1A7); test: qHTS assay for small molecule activators of the rat pregnane X receptor (rPXR) signaling pathway (AID 651751; call rule not given here; further: 0% is about no effect); conditions: rPXR reporter cells, luciferase (One-Glo), 24 h
Sequence of Nuclear receptor subfamily 1 group I member 2 (Rattus norvegicus) (Q9R1A7 whole entry, looked up): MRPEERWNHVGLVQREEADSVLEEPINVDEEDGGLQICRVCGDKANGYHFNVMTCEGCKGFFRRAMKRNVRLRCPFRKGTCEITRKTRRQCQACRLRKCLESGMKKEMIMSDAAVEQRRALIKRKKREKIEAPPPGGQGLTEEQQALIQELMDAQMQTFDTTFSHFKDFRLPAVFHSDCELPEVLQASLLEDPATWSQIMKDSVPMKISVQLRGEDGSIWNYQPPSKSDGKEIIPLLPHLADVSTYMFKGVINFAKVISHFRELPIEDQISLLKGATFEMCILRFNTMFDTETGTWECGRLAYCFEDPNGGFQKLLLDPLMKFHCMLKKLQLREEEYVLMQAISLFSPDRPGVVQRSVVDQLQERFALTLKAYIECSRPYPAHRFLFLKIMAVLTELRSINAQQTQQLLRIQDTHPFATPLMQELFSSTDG

[19] = qHTS assay for small molecule activators of the human pregnane X receptor (PXR) signaling pathway (AID 720659; call rule not given here; further: 0% is about no effect)
[20] = biological target: Thyroid hormone receptor beta (Homo sapiens) (UniProt P10828); test: qHTS assay for small molecule agonists of thyroid hormone receptor beta signaling (AID 588545)
Sequence of Thyroid hormone receptor beta (Homo sapiens) (P10828 whole entry, looked up): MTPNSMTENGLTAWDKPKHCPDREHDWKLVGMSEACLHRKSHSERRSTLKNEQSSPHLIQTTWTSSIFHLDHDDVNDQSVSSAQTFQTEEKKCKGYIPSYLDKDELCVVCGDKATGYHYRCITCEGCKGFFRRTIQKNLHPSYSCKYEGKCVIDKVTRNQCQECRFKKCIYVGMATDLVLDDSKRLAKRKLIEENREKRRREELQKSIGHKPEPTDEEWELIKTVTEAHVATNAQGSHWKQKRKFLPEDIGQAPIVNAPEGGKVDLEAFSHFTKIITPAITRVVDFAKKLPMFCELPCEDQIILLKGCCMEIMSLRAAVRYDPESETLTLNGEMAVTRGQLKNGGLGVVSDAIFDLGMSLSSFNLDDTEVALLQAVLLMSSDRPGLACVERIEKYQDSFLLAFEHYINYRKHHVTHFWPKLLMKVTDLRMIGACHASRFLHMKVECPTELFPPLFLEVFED
In short: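 Agonist activity was read as beta-lactamase CCF4 fluorescence (405 ex, 460/530 em), scaled between DMSO (0%) and 10 nM T3 (100%), then Hill-fitted for EC50 and efficacy. HEK 293 TR-UAS-bla cells in 2% charcoal/dextran FBS medium were exposed 18 h at 37 C.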

CS/C(=N\O)C(=O)N(C)C
0.656%: max response [9]
inactive: Potency [1] | activation [2] 1.45% | Potency [3] | outcome [4] | Potency [5] | outcome [6] | Potency [8] | max response [10] -15.6% | activation [11] -2.88% | activation [12] -0.34% | max response [13] -1.04% | Potency [14] | max response [15] -5.16% | max response [16] -6.73% | Potency [17] | max response [18] -0.0731% | outcome [19]
6.39%: max response [7]

CN(C)c1nc(=O)n(C2CCC(O)CC2)c(=O)n1C (stereo unspecified)
-9.86%: max response [7]
inactive: Potency [1] | activation [2] 6.12% | Potency [3] | outcome [4] | Potency [5] | outcome [6] | Potency [8] | Potency [20] | activation [11] -0.848% | activation [12] -0.637% | max response [13] -3.35% | max response [15] 6.16% | max response [16] -7.57% | Potency [17] | max response [18] -1.79% | outcome [19]

O=S(c1ccc(Cl)cc1)c1cc(Cl)c(Cl)cc1Cl (stereo unspecified)
inactive: Potency [1] | activation [2] 1.68% | Potency [5] | outcome [6] | Potency [20] | activation [12] 0.902% | max response [13] -1.31% | Potency [14] | max response [15] -25.7% | Potency [17]
active: Potency [11] 7.94 µM

CCCCCCCCCCCCCCC(=O)OC
2.13%: max response [7]
-9.41%: max response [9]
inactive: Potency [1] | activation [2] -1.65% | Potency [3] | outcome [4] | Potency [5] | outcome [6] | Potency [8] | max response [10] 8.47% | activation [11] 0.418% | activation [12] -1.03% | max response [13] -0.882% | max response [15] -2.69% | max response [16] -7.2% | Potency [17] | max response [18] -2.84% | outcome [19]

CC(C)=CCC[C@@H](C)[C@H]1CC[C@@]2(C)C3=C(CC[C@]12C)[C@@]1(C)CC[C@H](O)C(C)(C)[C@@H]1CC3
inactive: Potency [1] | activation [2] 8.87% | Potency [3] | outcome [4] | Potency [5] | outcome [6] | Potency [8] | Potency [20] | max response [10] 8.2% | activation [11] 1.26% | activation [12] 1.89% | Potency [14] | max response [15] 3.07% | max response [16] -4.2% | Potency [17] | max response [18] 0.187% | outcome [19]
-27.3%: max response [7]
0.0546%: max response [9]

CC1COCc2cc3c(cc21)C(C)(C)C(C)C3(C)C (stereo unspecified)
inactive: activation [2] 13.9% | Potency [3] | outcome [4] | Potency [5] | outcome [6] | Potency [8] | max response [10] 0.528% | activation [11] 1.51% | activation [12] 1.13% | max response [13] 7.58% | Potency [14] | max response [15] -2.78% | Potency [17] | max response [18] 3.75%
-17.6%: max response [9]
active: Potency [1] 11.2 µM
-11.9%: max response [7]

CCOC(=O)C1=NN(c2ccc(Cl)cc2Cl)C(C)(C(=O)OCC)C1 (stereo unspecified)
-4.87%: max response [7]
inactive: Potency [1] | activation [2] -2.41% | Potency [3] | Potency [5] | outcome [6] | Potency [8] | Potency [20] | activation [11] -1.4% | activation [12] -3.22% | max response [13] 0.459% | Potency [14] | max response [16] -23.5% | Potency [17] | max response [18] -0.641%

COc1nc(C)nc(NC(=O)NS(=O)(=O)c2ccccc2OCCCl)n1
11.2%: max response [9]
inactive: Potency [1] | activation [2] -18.5% | Potency [3] | outcome [4] | outcome [6] | Potency [20] | max response [10] 20.3% | activation [11] 0.852% | activation [12] 2.11% | max response [13] 1.06% | max response [15] 14.8% | max response [16] 6.67% | max response [18] 5.75% | outcome [19]

CCCCCCCCCC[N+](C)(C)Cc1ccccc1
active: Potency [1] 1.12 µM | Potency [10] 35.5 µM
inactive: activation [2] -4.12% | Potency [3] | outcome [4] | Potency [5] | Potency [20] | activation [11] 4.29% | activation [12] 0.379% | max response [13] 7.43% | Potency [14] | max response [15] -23% | max response [16] -27.5% | max response [18] -4.11% | outcome [19]
16%: max response [9]

CC(C)(C)C(O)/C(=C\c1ccc(Cl)cc1)n1cncn1 (stereo unspecified)
16.3%: max response [7]
-0.493%: max response [9]
inactive: Potency [1] | activation [2] 0.903% | Potency [3] | outcome [4] | Potency [5] | outcome [6] | Potency [8] | Potency [20] | max response [10] -24.9% | activation [11] -1.6% | activation [12] 3.57% | max response [13] 6.34% | max response [15] -4.78% | max response [16] -13.5% | Potency [17]

CCOC(=O)C(C)Oc1ccc(Oc2cnc3cc(Cl)ccc3n2)cc1 (stereo unspecified)
inactive: Potency [1] | activation [2] -6.64% | outcome [4] | Potency [5] | outcome [6] | max response [10] -14.1% | activation [12] 1.27% | max response [13] 11.2% | max response [15] -11.5% | max response [16] 4.59% | outcome [19]
22.1%: max response [9]

C[C@]12CCC(=O)C=C1CC[C@@H]1[C@@H]2[C@@H](O)C[C@]2(C=O)[C@@H](C(=O)CO)CC[C@@H]12
inactive: Potency [1] | Potency [5] | outcome [6] | Potency [8] | max response [10] 1.07% | activation [11] -3.08% | activation [12] -0.37% | Potency [14] | max response [15] -8.31% | max response [16] -8.63% | Potency [17] | max response [18] -0.971% | outcome [19]
19.7%: max response [7]
-18.8%: max response [9]
